Source: PubChem BioAssay (NCATS)
Results filed as inconclusive are left out. Where a call stands in place of a potency, no number is given. The source made the active and inactive calls. Calls come from the whole dose curve; as a rule, active = well fitted curve in the direction sought with a large enough effect; inconclusive = small, poorly fitted or top-dose-only effect, or another doubt; inactive = no such curve, though single readings can be large; an effect the other way counts as inactive or inconclusive.

Legend:
WaGa = assay: qHTS assay to identify novel small-molecules to repurpose for Merkel cell carcinoma treatment (AID 1296009); details: MCC and control cell lines, CellTiter-Glo viability, 72 h; series mostly up to 46 µM; note: nearly all actives have a fitted effect of over 60% in size
Procedure, shortened: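 CellTiter-Glo luminescence after 72 hr compound exposure at 37 degree celsius gave cell viability. Libraries NPC and MIPE were run as 8- and 11-point dose responses; RLUs normalized to DMSO (negative) and no-cell (cytotoxicity) controls.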

C33A = assay: Primary qHTS to identify gynecologic anti-cancer compounds using libraries of approved drugs and bioactive compounds (AID 1345084); details: Gynecologic cancer cell panel viability, ATPlite luminescence, 48 h; series mostly up to 57.5 µM; note: nearly all actives have a fitted effect of over 55% in size
Procedure, shortened: (§1)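 Cells, 1,000 per well, were allowed to settle for 16 h at 37 C before compound addition. Five concentrations were tested for 48 h, and viability was read by ATPlite luminescence after 15 min at room temperature.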

CAOV3 = assay: as above; details: Gynecologic cancer cell panel viability, ATPlite luminescence, 48 h; series mostly up to 57.5 µM
Procedure, shortened: as §1

CASKI = assay: as above; details: Gynecologic cancer cell panel viability, ATPlite luminescence, 48 h; series mostly up to 57.5 µM
Procedure, shortened: as §1

Es-2 = assay: as above; details: Gynecologic cancer cell panel viability, ATPlite luminescence, 48 h; series mostly up to 57.5 µM
Procedure, shortened: as §1

HeLa = assay: as above; details: Gynecologic cancer cell panel viability, ATPlite luminescence, 48 h; series mostly up to 57.5 µM
Procedure, shortened: as §1

Hek293T = assay: as above; details: Gynecologic cancer cell panel viability, ATPlite luminescence, 48 h, control line for the selectivity index; series mostly up to 57.5 µM
Procedure, shortened: as §1

JEG-3 = assay: as above; details: Gynecologic cancer cell panel viability, ATPlite luminescence, 48 h; series mostly up to 57.5 µM
Procedure, shortened: as §1

OV90 = assay: as above; details: Gynecologic cancer cell panel viability, ATPlite luminescence, 48 h; series mostly up to 57.5 µM
Procedure, shortened: as §1

PA-1 = assay: as above; details: Gynecologic cancer cell panel viability, ATPlite luminescence, 48 h; series mostly up to 57.5 µM
Procedure, shortened: as §1
Potency is the fitted concentration of half-maximal effect.

O=C(O)COc1ccccc1
Potency (WaGa): inactive | Potency (C33A): inactive | Potency (CAOV3): inactive | Potency (CASKI): inactive | Potency (Es-2): inactive | Potency (HeLa): inactive | Potency (Hek293T): inactive | Potency (JEG-3): inactive | Potency (OV90): inactive | Potency (PA-1): inactive

CCN(CC)C(=O)c1ccc(C2=CC3(CCNCC3)Oc3cccc(O)c32)cc1
Potency (WaGa): inactive | Potency (C33A): inactive | Potency (CASKI): inactive | Potency (Es-2): inactive | Potency (HeLa): inactive | Potency (Hek293T): inactive | Potency (JEG-3): inactive | Potency (OV90): inactive | Potency (PA-1): inactive

O=C(Oc1ccc([N+](=O)[O-])cc1)N1CCC(C(O)(c2ccc3c(c2)OCO3)c2ccc3c(c2)OCO3)CC1
Potency (WaGa): inactive | Potency (C33A): inactive | Potency (CASKI): inactive | Potency (Es-2): inactive | Potency (HeLa): inactive | Potency (Hek293T): inactive | Potency (JEG-3): inactive | Potency (OV90): inactive | Potency (PA-1): inactive

C1CCC(NC2CCCCC2)CC1
Potency (WaGa): inactive | Potency (C33A): inactive | Potency (CASKI): inactive | Potency (Es-2): inactive | Potency (HeLa): inactive | Potency (Hek293T): inactive | Potency (JEG-3): inactive | Potency (OV90): inactive | Potency (PA-1): inactive

O=C(O)CNC(=O)c1c(O)c2ccccc2n(Cc2ccccc2)c1=O
Potency (WaGa): inactive | Potency (C33A): inactive | Potency (CASKI): inactive | Potency (Es-2): inactive | Potency (HeLa): inactive | Potency (Hek293T): inactive | Potency (OV90): inactive | Potency (PA-1): inactive

Cc1ccc(Cl)c(O)c1
Potency (WaGa): inactive | Potency (C33A): inactive | Potency (CASKI): inactive | Potency (Es-2): inactive | Potency (HeLa): inactive | Potency (Hek293T): inactive | Potency (JEG-3): inactive | Potency (OV90): inactive | Potency (PA-1): inactive

Nc1ccc(Cl)cc1
Potency (WaGa): inactive | Potency (C33A): inactive | Potency (CASKI): inactive | Potency (Es-2): inactive | Potency (HeLa): inactive | Potency (Hek293T): inactive | Potency (JEG-3): inactive | Potency (PA-1): inactive

CCCCCCCCc1ccc(O)cc1
Potency (WaGa): 43.7 µM (active) | Potency (C33A): 25.1 µM (active) | Potency (CASKI): inactive | Potency (Es-2): inactive | Potency (HeLa): inactive | Potency (Hek293T): inactive | Potency (JEG-3): inactive | Potency (OV90): inactive

CC(=O)N(C)c1cccc(-c2ccnc3c(C(=O)c4cccs4)cnn23)c1
Potency (WaGa): inactive | Potency (C33A): inactive | Potency (CASKI): inactive | Potency (Es-2): inactive | Potency (HeLa): inactive | Potency (Hek293T): inactive | Potency (JEG-3): inactive | Potency (OV90): inactive | Potency (PA-1): inactive
